The structures appear in SMILES notation. The source made the active and inactive calls. Rule for the calls: active = hit-call score of the fitted dose curve at least 0.9, where 1 is the maximum; inactive = score below 0.9.

Outcome and AC50 data for four compounds are collected here from PubChem BioAssay (EPA / NIEHS).

What all share (settings): mRNA level, 48 h; actives raise or lower the signal
Read-out in test [1]: ABC Transporter (ABCB11), ABCB11 (gene 8647)
Briefly: LTEA_HepaRG_ABCB11: Life Technologies and Expression Analysis (LTEA) Assay for ABC Transporter (ABCB11) using HepaRG (AID 2283463). The method in brief:
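HepaRG, 48 h exposure, 8-pt half-log CRC top 100 uM, 0.5% DMSO vehicle, duplicates. Readout: TaqMan qRT-PCR of ABCB11 mRNA, housekeeping-normalized (ACTB/GAPDH/POLR2A). Bidirectional fit vs DMSO baseline.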

Read-out in test [2]: Broad substrate specificity ATP-binding cassette transporter ABCG2 (Homo sapiens) (UniProt Q9UNQ0)
Put plainly: LTEA_HepaRG_ABCG2: Life Technologies and Expression Analysis (LTEA) Assay for ABC Transporter (ABCG2) using HepaRG (AID 2283465). The method in brief: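 HepaRG, 48 h exposure, 8-pt half-log series from 100 uM, 0.5% DMSO vehicle, duplicates. Readout: ABCG2 transcript by qRT-PCR (Fluidigm array), housekeeping-normalized; bidirectional curve fit relative to DMSO baseline.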

Read-out in test [3]: ATP-citrate lyase (ACLY), ACLY (gene 47)
Put plainly: LTEA_HepaRG_ACLY: Life Technologies and Expression Analysis (LTEA) Assay for ATP-citrate lyase (ACLY) using HepaRG (AID 2283466). An outline of the steps:
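qRT-PCR readout of ACLY transcript after 48 h chemical treatment of HepaRG cells; expression normalized to three housekeeping genes. Eight-point half-log series, highest 100 uM, 0.5% DMSO vehicle. Gain or loss fitted against DMSO baseline.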

Read-out in test [4]: Peroxisomal acyl-coenzyme A oxidase 1 (ACOX1) gene, ACOX1 (gene 51)
Briefly: LTEA_HepaRG_ACOX1: Life Technologies and Expression Analysis (LTEA) Assay for Peroxisomal acyl-coenzyme A oxidase 1 (ACOX1) gene using HepaRG (AID 2283467). An outline of the steps: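 HepaRG, 48 h chemical exposure, 8-pt half-log series from 100 uM top, 0.5% DMSO vehicle, duplicates. Readout: ACOX1 mRNA by Fluidigm qRT-PCR, housekeeping-normalized; bidirectional fit vs DMSO baseline.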

Read-out in test [5]: Alkaline Phosphatase, Placental (ALPP) gene, ALPP (gene 250)
Put plainly: LTEA_HepaRG_ALPP: Life Technologies and Expression Analysis (LTEA) Assay for Alkaline Phosphatase, Placental (ALPP) gene using HepaRG (AID 2283468). The method in brief: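 Differentiated human HepaRG cells were plated and cultured 48 h, then exposed in duplicate for 48 h in serum-free induction medium to eight half-log concentrations from 100 uM in 0.5% DMSO. ALPP mRNA was measured by TaqMan qRT-PCR, normalized to ACTB, GAPDH, POLR2A.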

Read-out in test [6]: Bcl-2 (BAD) gene, BAD (gene 572)
Briefly: LTEA_HepaRG_BAD: Life Technologies and Expression Analysis (LTEA) Assay for Bcl-2 (BAD) gene using HepaRG (AID 2283469). The method in brief:
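HepaRG, 48 h exposure, 8-pt half-log curve from 100 uM in 0.5% DMSO, duplicates. Readout: TaqMan qRT-PCR for BAD mRNA, housekeeping-normalised (ACTB/GAPDH/POLR2A); gain or loss fitted against DMSO baseline.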

Read-out in test [7]: Bcl-2 (BAX) gene, BAX (gene 581)
Put plainly: LTEA_HepaRG_BAX: Life Technologies and Expression Analysis (LTEA) Assay for Bcl-2 (BAX) gene using HepaRG (AID 2283470). An outline of the steps:
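Gene expression measured by Fluidigm qRT-PCR with three housekeeping genes for normalisation. HepaRG cells, plated 48 h beforehand, treated 48 h at up to 100 uM (8-point, half-log) in 0.5% DMSO. Bidirectional fitting versus DMSO.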

Read-out in test [8]: adenosine kinase (ADK) gene, ADK (gene 132)
Put plainly: LTEA_HepaRG_ADK: Life Technologies and Expression Analysis (LTEA) Assay for adenosine kinase (ADK) gene using HepaRG (AID 2283471). An outline of the steps:
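HepaRG (human liver), 48 h chemical exposure, 8-pt half-log series, top 100 uM, 0.5% DMSO vehicle. Readout: ADK mRNA by qRT-PCR vs housekeeping genes; bidirectional curve fit relative to DMSO baseline.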

Read-out in the next test: BCL2L11 (gene 10018)
Put plainly: LTEA_HepaRG_BCL2L11: Life Technologies and Expression Analysis (LTEA) Assay for Bcl-2 (BCL2L11) gene using HepaRG (AID 2283473). The method in brief:
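Differentiated human HepaRG cells in serum-free induction medium were exposed in duplicate for 48 h to eight concentrations (top 100 uM, half-log steps, 0.5% DMSO). BCL2L11 mRNA was quantified by TaqMan qRT-PCR, normalized to ACTB/GAPDH/POLR2A, bidirectional fit versus DMSO.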

Read-out in test [9]: Apolipoprotein A-V (APOA5) gene, APOA5 (gene 116519)
Put plainly: LTEA_HepaRG_APOA5: Life Technologies and Expression Analysis (LTEA) Assay for Apolipoprotein A-V (APOA5) gene using HepaRG (AID 2283474). An outline of the steps:
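Differentiated human HepaRG cells were exposed in duplicate for 48 h to eight half-log concentrations from 100 uM in 0.5% DMSO. APOA5 mRNA was quantified by TaqMan qRT-PCR, normalized to ACTB, GAPDH and POLR2A, and fitted bidirectionally against DMSO.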

Read-out in test [10]: Apoptosis regulator Bcl-2 (Homo sapiens) (UniProt P10415)
Put plainly: LTEA_HepaRG_BCL2: Life Technologies and Expression Analysis (LTEA) Assay for Bcl-2 gene using HepaRG (AID 2283475). The method in brief:
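qRT-PCR of BCL2 transcript, normalized to three housekeeping genes (ACTB, GAPDH, POLR2A), after 48 h chemical exposure of HepaRG cells; concentrations top 100 uM with half-log dilutions, 0.5% DMSO vehicle, duplicates; changes up or down fitted relative to vehicle.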

Read-out in test [11]: Bcl-2 (BID) gene, BID (gene 637)
Put plainly: LTEA_HepaRG_BID: Life Technologies and Expression Analysis (LTEA) Assay for Bcl-2 (BID) gene using HepaRG (AID 2283476). An outline of the steps: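 Duplicate 48 h treatments of HepaRG cells in serum-free induction medium spanned 100 uM downward in half-log steps, 0.5% DMSO. Transcript change quantified by qRT-PCR against three housekeeping genes, fitted up or down versus DMSO.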

Read-out in the next test: Caspase-3 (Homo sapiens) (UniProt P42574)
Briefly: LTEA_HepaRG_CASP3: Life Technologies and Expression Analysis (LTEA) Assay for cysteine-aspartic acid protease (CASP3) using HepaRG (AID 2283477). The method in brief: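 Differentiated human HepaRG cells in serum-free induction medium were exposed 48 h to 8-point half-log concentrations from 100 uM (0.5% DMSO vehicle). CASP3 mRNA was measured by qRT-PCR, normalised to ACTB, GAPDH and POLR2A, with bidirectional fitting against DMSO.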

Read-out in test [12]: Cytochrome P450 (CYP24A1), CYP24A1 (gene 1591)
Briefly: LTEA_HepaRG_CYP24A1: Life Technologies and Expression Analysis (LTEA) Assay for Cytochrome P450 (CYP24A1) using HepaRG (AID 2283478). An outline of the steps:
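Differentiated HepaRG cells, pre-cultured 48 h, were exposed in duplicate for 48 h in serum-free induction medium to 8 half-log concentrations (top 100 uM, 0.5% DMSO). CYP24A1 mRNA was quantified by TaqMan qRT-PCR, normalized to ACTB/GAPDH/POLR2A, fitted bidirectionally versus DMSO.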

Read-out in test [13]: Cytochrome P450 (CYP1A2), CYP1A2 (gene 1544)
Put plainly: LTEA_HepaRG_CYP1A2: Life Technologies and Expression Analysis (LTEA) Assay for Cytochrome P450 (CYP1A2) using HepaRG (AID 2283479). An outline of the steps:
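Differentiated human HepaRG cells in serum-free induction medium were exposed in duplicate for 48 h to 8-point half-log concentrations up to 100 uM in 0.5% DMSO. CYP1A2 mRNA measured by qRT-PCR, normalized to ACTB, GAPDH, POLR2A; bidirectional fit vs DMSO.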

Read-out in test [14]: cysteine-aspartic acid protease (CASP8), CASP8 (gene 841)
Put plainly: LTEA_HepaRG_CASP8: Life Technologies and Expression Analysis (LTEA) Assay for cysteine-aspartic acid protease (CASP8) using HepaRG (AID 2283480). The method in brief:
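qRT-PCR readout of CASP8 mRNA, normalized to three housekeeping genes, after 48 h chemical exposure of HepaRG cells; 8-point half-log series, top 100 uM, 0.5% DMSO vehicle. Bidirectional curve fitting against DMSO baseline.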

Read-out in test [15]: Cytochrome P450 (CYP2B6), CYP2B6 (gene 1555)
Briefly: LTEA_HepaRG_CYP2B6: Life Technologies and Expression Analysis (LTEA) Assay for Cytochrome P450 (CYP2B6) using HepaRG (AID 2283481). An outline of the steps:
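Differentiated HepaRG cells, serum-free induction medium, exposed 48 h in duplicate to 8-point half-log concentrations from 100 uM in 0.5% DMSO. CYP2B6 mRNA by qRT-PCR, normalized to ACTB, GAPDH, POLR2A; bidirectional fit versus DMSO.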

Read-out in test [16]: Cytochrome P450 2C19 (Homo sapiens) (UniProt P33261)
Put plainly: LTEA_HepaRG_CYP2C19: Life Technologies and Expression Analysis (LTEA) Assay for CYP2C19 using HepaRG (AID 2283482). The method in brief:
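Differentiated human HepaRG cells were exposed for 48 h in serum-free induction medium to 8 concentrations (top 100 uM, half-log steps, 0.5% DMSO). CYP2C19 mRNA was measured by qRT-PCR, normalized to ACTB/GAPDH/POLR2A, and fitted bidirectionally against DMSO.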

Read-out in test [17]: Alpha-fetoprotein (AFP) gene, AFP (gene 174)
Put plainly: LTEA_HepaRG_AFP: Life Technologies and Expression Analysis (LTEA) Assay for Alpha-fetoprotein (AFP) gene using HepaRG (AID 2283472). The method in brief: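 AFP transcript measured by TaqMan qRT-PCR with three housekeeping genes for normalization, after 48 h chemical treatment of HepaRG cells (top 100 uM, half-log steps, 0.5% DMSO). Gain or loss fitted against vehicle.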

Sequence of Caspase-3 (Homo sapiens) (P42574 whole entry, looked up): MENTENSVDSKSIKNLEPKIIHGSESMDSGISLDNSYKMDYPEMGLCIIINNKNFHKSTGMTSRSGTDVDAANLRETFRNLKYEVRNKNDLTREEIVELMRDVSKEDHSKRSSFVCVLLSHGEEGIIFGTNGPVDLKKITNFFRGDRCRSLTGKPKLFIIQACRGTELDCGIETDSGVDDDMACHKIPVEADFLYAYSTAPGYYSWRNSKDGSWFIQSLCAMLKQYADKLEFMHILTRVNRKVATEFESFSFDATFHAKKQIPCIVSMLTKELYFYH
Sequence of Apoptosis regulator Bcl-2 (Homo sapiens) (P10415 whole entry, looked up): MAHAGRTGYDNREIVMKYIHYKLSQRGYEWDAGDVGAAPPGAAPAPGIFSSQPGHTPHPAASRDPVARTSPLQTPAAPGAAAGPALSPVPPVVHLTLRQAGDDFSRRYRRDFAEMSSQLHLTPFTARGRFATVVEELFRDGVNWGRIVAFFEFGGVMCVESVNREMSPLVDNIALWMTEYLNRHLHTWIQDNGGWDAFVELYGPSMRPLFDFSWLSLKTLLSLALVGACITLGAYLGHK
Sequence of Cytochrome P450 2C19 (Homo sapiens) (P33261 whole entry, looked up): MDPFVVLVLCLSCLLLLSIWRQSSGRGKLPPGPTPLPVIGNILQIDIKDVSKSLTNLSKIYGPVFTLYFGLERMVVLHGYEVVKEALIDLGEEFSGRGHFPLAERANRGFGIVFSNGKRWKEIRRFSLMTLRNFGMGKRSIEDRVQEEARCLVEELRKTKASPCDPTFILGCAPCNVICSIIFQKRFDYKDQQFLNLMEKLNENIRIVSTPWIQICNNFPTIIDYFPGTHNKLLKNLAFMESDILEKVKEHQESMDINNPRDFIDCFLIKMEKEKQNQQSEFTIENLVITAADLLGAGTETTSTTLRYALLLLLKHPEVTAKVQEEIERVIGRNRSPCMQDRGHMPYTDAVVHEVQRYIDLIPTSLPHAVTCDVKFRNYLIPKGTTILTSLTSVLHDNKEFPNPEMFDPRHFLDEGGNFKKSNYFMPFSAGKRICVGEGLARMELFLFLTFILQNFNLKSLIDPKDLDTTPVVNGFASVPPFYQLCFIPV
Sequence of Broad substrate specificity ATP-binding cassette transporter ABCG2 (Homo sapiens) (Q9UNQ0 whole entry, looked up): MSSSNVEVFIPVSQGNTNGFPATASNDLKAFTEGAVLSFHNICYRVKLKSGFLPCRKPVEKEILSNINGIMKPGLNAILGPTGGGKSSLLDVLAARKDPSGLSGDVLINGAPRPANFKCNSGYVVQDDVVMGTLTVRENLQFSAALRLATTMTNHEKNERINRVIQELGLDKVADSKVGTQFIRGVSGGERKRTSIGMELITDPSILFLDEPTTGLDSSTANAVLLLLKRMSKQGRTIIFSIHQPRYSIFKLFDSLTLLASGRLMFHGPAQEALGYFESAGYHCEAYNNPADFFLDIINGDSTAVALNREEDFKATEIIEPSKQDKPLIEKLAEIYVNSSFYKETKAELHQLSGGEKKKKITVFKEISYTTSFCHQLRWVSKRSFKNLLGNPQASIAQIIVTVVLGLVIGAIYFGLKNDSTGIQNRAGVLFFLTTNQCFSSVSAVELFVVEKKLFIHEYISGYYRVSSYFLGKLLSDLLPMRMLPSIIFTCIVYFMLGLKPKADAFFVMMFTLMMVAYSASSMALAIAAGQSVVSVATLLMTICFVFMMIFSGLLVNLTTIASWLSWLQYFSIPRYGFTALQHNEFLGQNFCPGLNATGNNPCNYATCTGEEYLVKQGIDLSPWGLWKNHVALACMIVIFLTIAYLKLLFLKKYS

Regarding `Cc1c(-c2cccnc2)c2ccccc2n1CCCCC(=O)O`, the compound was classed as inactive in [1], in [2], in test [3], in [4], in [5] and in test [6]. In addition, the result (in test [7]; in test [8]; in the test with BCL2L11 (gene 10018); in test [9]; in [10]; in [11]) was inactive. The compound was called inactive (with Caspase-3 (Homo sapiens); in test [12]; in [14]; in test [16]). The concentration at half-maximal activity (AC50) in [13] was 50 µM (active); in test [15], 35.9 µM (active).

Regarding `CC(O)CN(CCN(CC(C)O)CC(C)O)CC(C)O` (configuration not stated), the call in test [1], in test [2], in test [3], in test [4], in test [5] and in test [8] was inactive. In addition, the call (in [17]; in the test with BCL2L11 (gene 10018); in test [9]; in test [11]; with Caspase-3 (Homo sapiens); in test [12]) was inactive. Besides, the call in test [14], in [15] and in test [16] was inactive. Moreover, the AC50 in test [6] is 12.2 µM (active); in test [10], 12.7 µM (active); in test [13], 50 µM (active).

On to `Cc1[nH]cnc1C[C@H]1CCc2c(C)c3ccccc3n2C1=O`, for which the AC50 in test [1] is 22.7 µM (active); in test [3], 75.6 µM (active); in test [4] it was 54.4 µM (active); in test [7], 28 µM (active); in the test with BCL2L11 (gene 10018) it was 26.6 µM (active); in test [9], 19.6 µM (active). Moreover, the half-maximal activity concentration (AC50) was 24.1 µM (active) in test [10]; 5.56 µM (active) in [13]; 66.7 µM (active) in test [14]; 29 µM (active) in test [15]; 30.6 µM (active) in test [16]. Further, the compound was called inactive (in test [2]; in test [5]; in test [6]; in [8]; in [11]; in the test with Caspase-3 (Homo sapiens)). Also, in [12], the compound was called inactive.

With `CCCC(=O)OCC`, the compound was called inactive in [1], in test [2], in test [3], in [4], in test [5] and in test [6]. Moreover, the result (in test [7]; in test [8]; in the test with BCL2L11 (gene 10018); in test [9]; in [10]; in test [11]) was inactive. Also, the call (in the test with Caspase-3 (Homo sapiens); in [12]; in test [13]; in test [14]; in test [15]; in [16]) was inactive.
